Screening results: PubChem, several laboratories
HIF-2a inh – HIF-2a reporter inhibitors, primary screen, luminescence, 786-0 RCC cells; AID 624352, 2012; inhibition, % at 18.8 µM; 360,000 tested, 0.72% active; 786-0 RCC cells HIF-2a reporter, luciferase luminescence, overnight;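 active = inhibition of the luminescence signal of 40% or more relative to plate controls, in a single-dose primary screen at 18.75 µM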
KKLEB tox – cytotoxicity in KKLEB CF airway cells, primary screen, cytotoxicity control for CF NF-kB inhibitor project, cell-based, uHTS, fluorescence assay plates; 360,000 tested, 0.36% active; KKLEB CF airway cells viability, ATPlite luminescence, overnight; active compounds read low; cells stimulated with P. aeruginosa culture filtrate; AID 602141, 2011; activity change (cytotoxicity), % at 5 µM;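 active = corrected activity change at or below -50% at 5 µM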
Shn3 3UTR inh – reduction of Shn3 3'UTR firefly luciferase signal, primary screen, Schnurri-3 inhibitor project, cell-based, Clone20 osteoblasts, set 2. Clone20 osteoblast Shn3 3'UTR firefly luciferase, 24 h. inhibition, % at 12.5 µM. 360,000 tested, 0.52% active. AID 588674, 2011;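 active = mean inhibition of at least 75% with every replicate also reaching 75%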;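 also: 0% = median of neutral control wells and 100% = pilot-screen positive control compound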
Peg3 promoter – Peg3 promoter-driven luciferase inhibitors, primary screen, cell-based, HeLa, luciferase luminescence | HeLa PEG-Prom luciferase reporter, overnight | inhibition, % at 20 µM | 360,000 tested, 1.7% active | AID 588405, 2011;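 active = inhibition of at least 50% at 20 µM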
CF NFkB inh – inhibitors of PAF-induced NF-kB signaling, primary screen, cell-based, GFP fluorescence, uHTS; 360,000 tested, 0.86% active; AID 588850, 2011; inhibition, % at 5 µM; KKLEB NF-kB-GFP reporter, GFP fluorescence overnight;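 active = at least 50% inhibition at 5 µM, scaled per plate between neutral and stimulator controls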;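 also: PAF is a Pseudomonas aeruginosa culture filtrate used as stimulus; plate controls were PAF-stimulated DMSO wells for no effect and unstimulated DMSO wells for full effect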
The depositor's hits bear a star; ? = inconclusive; . = not tested or not shown; ! = not confirmed by another sample. Sampled rows, rich in hits. Any-hit rate of the full collection: about 2.6%.

SMILES	HIF-2a inh	KKLEB tox	Shn3 3UTR inh	Peg3 promoter	CF NFkB inh
COC(=O)c1cn(C(=O)/C=C/c2ccc(OC)c(OC)c2)c2ccccc12	-86	-16	-38	82*	12
COc1ccc2nc(NC(=O)C3CCN(S(=O)(=O)c4cccc5nsnc45)CC3)sc2c1	18	-6	58	81*	44
O=C(Nc1ccc(-n2cc(Br)cn2)cc1)c1ccncc1	-20	-5	20	-30	-29
c1ccc2c(c1)C1=NCCN1c1ccccc1-2	-62	8	-74	104*	-254
CCCCCCc1cc2cc(C(=O)Nc3cccc(OC)c3)c(=O)oc2cc1O	8	-63*	1	30	66*
N#Cc1ccc(Nc2nc(-c3ccccc3)c(C(=O)c3ccccc3)s2)cc1	-97	12	2	61*	15
CC(=O)OCC(=O)[C@@]1(O)[C@H](C)C[C@H]2[C@@H]3CCC4=CC(=O)C=C[C@]4(C)[C@@]3(F)[C@@H](O)C[C@@]21C	21	9	10	-10	69*
CC[C@@H](C)[C@H](NC(=O)OC(C)(C)C)c1nnc(S(=O)(=O)Cc2cc(C)ccc2C)o1	-67	-19	?	105*	72*
COc1ccc(NC(=O)CSc2ccccc2)c(OC)c1	-198	-1	-14	-229	5
Cc1cc(C)n(-c2nc(NCCN(C)C)c3c4c(sc3n2)CCCC4)n1	-66	-25	20	103*	27
COc1ccc(NCC(=O)Nc2c(C)cccc2C)cc1S(=O)(=O)N1CCOCC1	13	-6	9	0	0
CC(C)(C)c1ccc(CN2C3=NCCCN3c3ccccc32)cc1	17	-28	88*	20	25
CCS(=O)(=O)N1CCN(c2ccc(C(=O)NC3C4CC5CC(C4)CC3C5)cc2[N+](=O)[O-])CC1 (stereo not drawn)	21	6	41	8	12
O=C(COC(=O)Cc1c(F)cccc1Cl)NC(=O)Nc1ccccc1F	-12	2	0	-1	23
Cc1ccc(C(=O)NNC(=O)CSc2nnc3c(n2)[nH]c2ccc(F)cc23)cc1	5	-6	3	55*	-16
COC(=O)/C(=C\c1cc(OC)c(OC)c(OC)c1)c1nc2ccccc2[nH]1	13	2	15	10	6
COCC1CCN(C(=O)c2cc(COc3ccc4ncccc4c3)on2)CC1	4	-2	86*	-8	-1
Cc1ccc(C)c(N2C(=O)CC(Cc3ccc(Br)cc3)C2=O)c1 (stereo not drawn)	20	-11	8	19	19
O=C(Cc1ccc(Cl)cc1)Nc1ccc(-c2nnc(-c3ccco3)o2)cc1	-39	-6	12	1	-14
CCN(CC)CCNc1ccc(CO)c2oc3ccccc3c(=O)c12	40*	-6	-4	7	-37
CCc1ccc2[nH]c(C(=O)N(C)c3ccc(F)cc3F)cc2c1	-14	10	-7	-2	2
COc1ccc(CC(=O)NC2CC(C)(C)NC(C)(C)C2)cc1OC	14	0	-12	-13	0
Cc1cc(C)c(NC(=O)Cn2nnc(C(=O)Nc3ccc(F)cc3F)c2N)c(C)c1	9	-19	-5	18	2
CC(C)(CNc1ccc([N+](=O)[O-])cc1Cl)CNS(C)(=O)=O	1	6	14	5	3
COc1cc(O)c(C(=O)/C=C/c2ccccc2)c(OC)c1	-41	-8	-76	61*	14
SMILES	HIF-2a inh	KKLEB tox	Shn3 3UTR inh	Peg3 promoter	CF NFkB inh
CC1C(=O)N(Cc2cn(CC3CCCCC3)nn2)CCS(=O)(=O)N1Cc1ccc(-c2ccccc2)cc1 (stereo not drawn)	-13	5	20	28	17
NC(=O)c1ccc(CN2CCc3ccccc3C2)cc1	10	-4	-104	6	18
O=C(O)CNC(=O)C(CS)Cc1ccccc1 (stereo not drawn)	25	16	10	-9	55*
CCn1c(O)c(/C=N/N=C/c2ccccc2)c2ccc(C3=NNC(=O)CC3)cc21	14	6	-9	50*	-10
O=C(NCC(c1ccc(F)cc1)N1CCOCC1)c1ccco1 (stereo not drawn)	-12	9	-10	-19	-12
Cc1cc(C)cc(NC(=O)c2cc(C)n(Cc3cccs3)c2C)c1	-249	-34	-99	-116	-18
CN(Cc1ccc(N(C)C)cc1)C(=O)c1cc2ccccc2o1	-152	7	-3	-139	13
CC(C)c1ccc(/C=C2\SC(=S)N(CCC(=O)N3CCCCC3CCO)C2=O)cc1 (stereo not drawn)	86*	-18	48	38	2
COc1cc(-c2ccc3sc(-c4ccsc4)c(C#CCO)c3c2)cc(OC)c1OC	-4	8	24	56*	9
Fc1ccc2c(c1)C1C=CCC1C(c1cc3c(cc1Br)OCO3)N2 (stereo not drawn)	10	-12	32	46	-1
COc1ccccc1N1CCN(C(=O)C2CCCN(S(=O)(=O)c3ccc4c(c3)CCCN4C(C)=O)C2)CC1 (stereo not drawn)	7	-6	87*	4	-5
Cc1ccc(CN(CC(=O)NC(C)(C)C)C(=O)CNC(=O)c2cccs2)cc1	14	-2	3	-1	3
CCN(c1ccccc1)S(=O)(=O)c1ccc(Cl)c(NC(=O)CN(C)Cc2cccc(F)c2)c1	17	-3	91*	21	11
COC(=O)CSC1=C(C#N)C(=O)NC(c2ccccc2)S1 (stereo not drawn)	18	5	7	84*	-34
C=CCn1c(SCC(C)=O)nc2scc(-c3ccco3)c2c1=O	8	-7	-11	11	6
COc1ccc(CC(N)c2csc(NC(=O)c3ccccc3)n2)cc1 (stereo not drawn)	4	-6	22	11	11
Cc1cc(C)c(NC(=O)CN(C)CC(=O)Nc2cccc(S(=O)(=O)N(C)c3ccccc3)c2)c(C)c1	3	-3	26	58*	11
Cc1ccc2c(c1)c1c3n2CCN(CC(O)CNC(C)C)C3CCC1 (stereo not drawn)	-9	-14	-5	72*	10
CCN(CC)CCNc1ccc(CO)c2sc3ccccc3c(=O)c12	43*	-4	2	58*	-58
CSc1nnc2c(n1)OC=Nc1ccc(Br)cc1-2	8	-2	1	8	-4
CCCCCCCCCCCCCCC[C@@H](O)[C@@H](N)CO	16	-23	-8	51*	0
CCCCNC(=O)C1(C)CCN1Cc1ccc(C(=O)OCC)cc1 (stereo not drawn)	2	-7	6	7	-2
COCCN(C(=O)COC(=O)C1CCC(C(C)(C)C)CC1)c1c(N)n(Cc2ccccc2)c(=O)[nH]c1=O (stereo not drawn)	11	0	88*	27	9
O=C(c1ccco1)N1CCN(C(=O)c2ccco2)C1=S	35	14	-16	92*	15
